The structures appear in SMILES notation. Values without a mark were called inactive. Results filed as inconclusive are left out. Active and inactive are the calls of the source. Unless noted, calls come from the whole dose curve; as a rule, active = well fitted curve in the direction sought with a large enough effect in the repeat runs; inconclusive = weak or mixed curves; inactive = no such curve, though single readings can be large; an effect the other way counts as inactive or inconclusive.

In PubChem BioAssay (Tox21) one finds Potency, outcome and max activation data, which are given here for eight compounds.

The target of test [1] is Progesterone receptor (Homo sapiens) (UniProt P06401). Kind of test: qHTS assay to identify small molecule agonists of the progesterone receptor (PR) signaling pathway (AID 1346784; calls by dose curve; note: nearly all actives have a fitted effect of over 30% in size). In outline: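 Reporter assay, GripTite PR-UAS-bla HEK 293T cells: 16 hr exposure to DMSO-dissolved compounds at 37C, 5% CO2, in steroid-depleted (2% charcoal-stripped FBS) medium; beta-lactamase measured by FRET fluorescence.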
In general terms: In qHTS, concentration-response curves come from the screen itself.

Test [2] shares this target. Kind of test: qHTS assay to identify small molecule antagonists of the progesterone receptor (PR) signaling pathway (AID 1346795; active = well fitted inhibition curve with a large enough effect in the signal ratio in the repeat runs, not every such curve was filed as active; the % refers to the signal ratio). In outline: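 Stimulus R5020 at 1 nM final; cells HEK293T PR-UAS-bla; medium with 2% charcoal-stripped FBS; compound exposure 16 hr at 37C, 5% CO2; detection by FRET beta-lactamase substrate, 2 hr, room temperature.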
Test [3] can be described thus: qHTS assay to identify small molecule antagonists of the progesterone receptor (PR) signaling pathway - cell viability counter screen (AID 1346798). Note: series mostly up to about 92 µM; nearly all actives have a fitted effect of over 50% in size. In outline: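 In the same plates used for the beta-lactamase readout, cell viability of compound- and R5020-treated PR-UAS-bla HEK293T cells (16 hr, 37C) was assessed by CellTiter-Glo luminescence.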
The nature of test [4]: qHTS assay to identify small molecule agonists of the progesterone receptor (PR) signaling pathway - cell viability counter screen (AID 1346799; calls by dose curve; note: nearly all actives have a fitted effect of over 45% in size). In outline:
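Multiplexed viability read: CellTiter-Glo luminescence, 30 min RT, following LiveBLAzer FRET measurement on PR-UAS-bla HEK293T cells exposed to compounds 16 hr.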

A short description of test [5]: qHTS assay to identify small molecule antagonists of the TGF-beta/Smad signaling pathway - cell viability counter screen (AID 1346824). Note: nearly all actives have a fitted effect of over 50% in size. In outline: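 SBE-bla HEK 293T cells were plated overnight at 37 C, then given compounds in DMSO plus TGF-beta1 (added as 0.25 ng/mL solution) for 5 hr. After the bla read, CellTiter-Glo was added to the same wells and luminescence read after 30 min at room temperature.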

Test [6] can be described thus: qHTS assay to identify small molecule agonists of the TGF-beta/Smad signaling pathway - cell viability counter screen (AID 1346829). Note: top concentration of the series differs between compounds; nearly all actives have a fitted effect of over 45% in size. In outline:
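In parallel with the Smad reporter read, viability of HEK 293T cells stably carrying SBE-bla is quantified by ATP luminescence following 5 hr compound treatment.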

Test [7] can be described thus: qHTS assay to identify small molecule agonists of the TGF-beta/Smad signaling pathway (AID 1346859; active = well fitted activation curve with a large enough effect in the signal ratio in the repeat runs, not every such curve was filed as active; the % refers to the signal ratio; note: series mostly up to about 77 µM). In outline: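 Screening used HEK 293T SBE-bla cells at 4,000/well. Test agents: 5 hr, 37 C. Detection: FRET substrate, 2 hr RT, then excitation 405 nm with emissions at 460 and 530 nm.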
The target in test [8] is Thyrotropin-releasing hormone receptor (Homo sapiens) (UniProt P34981). Kind of test: qHTS assay to identify small molecule antagonists of the thyrotropin-releasing hormone receptor (TRHR) signaling pathway (AID 1346877; active = well fitted inhibition curve with a large enough effect in the repeat runs, not every such curve was filed as active; note: series mostly up to about 51 µM). In outline:
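Overnight-plated (18 h, 37 °C) HEK293 cells expressing TRHR were dye-loaded 2 h, treated with compound, then stimulated with TRH at 1 nM final. Fluorescence intensity was captured every second for 3 min.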

The target is the same in test [9]. As to the kind of experiment: qHTS assay to identify small molecule agonists of the thyrotropin-releasing hormone receptor (TRHR) signaling pathway (AID 1346891; calls by dose curve; note: series mostly up to about 58 µM). In outline:
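Readout was intracellular calcium fluorescence in TRHR-Hek293 cells. Cells were incubated 18 h, dye-loaded 2 h at 37 °C, and treated with compound in agonist mode.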

Test [10] in a line: Human pregnane X receptor (PXR) small molecule agonists, qHTS cell viability counter screen (AID 1346977). Note: nearly all actives have a fitted effect of over 50% in size. Note: potency is the fitted concentration of half-maximal effect. In outline:
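In each well, the PXR reporter HepG2 line was checked for viability: CellTiter-Fluor reagent added 23hr post-dosing, fluorescence read after 1hr incubation at 37C.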

Test [11] in a line: Caspase-3/7 induction in HepG2 cells by small molecules, qHTS assay (AID 1346978). Note: nearly all actives have a fitted effect of over 15% in size. In outline:
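Wild-type HepG2 cells (2,000/well) were settled 5 h at 37 C, 5% CO2, then exposed to compounds in DMSO for 17 h. Caspase-3/7 activity was read by luminescence 30 min after adding Caspase-Glo 3/7 reagent at room temperature.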

The nature of test [12]: Caspase-3/7 induction in CHO-K1 cells by small molecules, qHTS cell viability counter screen (AID 1346979). Note: nearly all actives have a fitted effect of over 35% in size. In outline: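 Following a 5hr settling period, CHO-K1 cells at 1,500 per well received DMSO-dissolved compounds. Cell viability was quantified 16hr later by CellTiter-Fluor fluorescence, measured after 1hr with reagent at 37C.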
Test [13] in a line: Caspase-3/7 induction in CHO-K1 cells by small molecules, qHTS assay (AID 1346980). Note: nearly all actives have a fitted effect of over 15% in size. In outline: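 Wild-type cells were seeded at 1,500 per well and settled 5 hr at 37 C, 5% CO2, then exposed to DMSO-dissolved compounds for 17 hr. Caspase-Glo 3/7 reagent was added, and luminescence was read after 30min at room temperature.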
Test [14] can be described thus: Caspase-3/7 induction in HepG2 cells by small molecules, qHTS cell viability counter screen (AID 1346981). Note: nearly all actives have a fitted effect of over 30% in size. Note: potency is the fitted concentration of half-maximal effect. In outline:
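Treatment of HepG2 cells with DMSO-delivered compounds ran 16 hr at 37 C following a 5-hr pre-incubation of 2,000 cells/well. CellTiter-Fluor fluorescence, read after 1 hr, served as the viability measure in a qHTS format.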

Test [15] has as its target Nuclear receptor subfamily 1 group I member 2 (Homo sapiens) (UniProt O75469). Kind of test: Human pregnane X receptor (PXR) small molecule agonists, qHTS assay (AID 1346982). Note: nearly all actives have a fitted effect of over 35% in size. Note: potency is the fitted concentration of half-maximal effect. In outline: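 Stable HepG2 line reporting PXR-mediated CYP3A4 expression via luciferase. Treatment: 24 hr with compounds in DMSO at 37 C. Detection: ONE-Glo luminescence.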
In test [16] the target is Cytochrome P450 2C19 (Homo sapiens) (UniProt P33261). As to the kind of experiment: Cytochrome P450 Family 2 Subfamily C Member 19 (CYP2C19) small molecule antagonists: luciferase reporter qHTS assay (AID 1671197). Note: nearly all actives have a fitted effect of over 65% in size. Note: potency is the fitted concentration of half-maximal effect. In outline: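 Compounds were tested on CYP2C19 activity via proluciferin conversion to luciferin. The 37C, 1 h reaction followed NADPH addition; detection reagent stopped it.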

For test [17], the target named is Cytochrome P450 2D6 (Homo sapiens) (UniProt P10635). As to the kind of experiment: Cytochrome P450 Family 2 Subfamily D Member 6 (CYP2D6) small molecule antagonists: luciferase reporter qHTS assay (AID 1671196). Note: nearly all actives have a fitted effect of over 50% in size. Note: potency is the fitted concentration of half-maximal effect. In outline:
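Chemicals tested for interference with CYP2D6 activity; proluciferin substrate, NADPH regeneration, 1 h at room temperature, luminescent detection.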
On the technique in general: Reporter assays use an easily measured gene product as a stand-in for the process of interest.

Test [18] addresses Nuclear receptor subfamily 1 group I member 2 (Rattus norvegicus) (UniProt Q9R1A7). As to the kind of experiment: Rat pregnane X receptor (rPXR) activation by small molecules, qHTS assay (AID 1346983). Note: nearly all actives have a fitted effect of over 20% in size. The following applies: rPXR luciferase reporter cells, One-Glo luminescence, 24 h; active compounds read high. In outline:
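Cell-based rPXR luciferase reporter assay, 2,000 cells per well, rested 5hr at 37 C before compound addition in DMSO, then 24 hr at 37 C. One-Glo reagent was added and luminescence read after 30 min at room temperature.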
% is set by controls: 0 for no effect and ±100 for the full control effect.

Nuclear receptor subfamily 1 group I member 2 (Homo sapiens), sequence (O75469 whole entry, looked up): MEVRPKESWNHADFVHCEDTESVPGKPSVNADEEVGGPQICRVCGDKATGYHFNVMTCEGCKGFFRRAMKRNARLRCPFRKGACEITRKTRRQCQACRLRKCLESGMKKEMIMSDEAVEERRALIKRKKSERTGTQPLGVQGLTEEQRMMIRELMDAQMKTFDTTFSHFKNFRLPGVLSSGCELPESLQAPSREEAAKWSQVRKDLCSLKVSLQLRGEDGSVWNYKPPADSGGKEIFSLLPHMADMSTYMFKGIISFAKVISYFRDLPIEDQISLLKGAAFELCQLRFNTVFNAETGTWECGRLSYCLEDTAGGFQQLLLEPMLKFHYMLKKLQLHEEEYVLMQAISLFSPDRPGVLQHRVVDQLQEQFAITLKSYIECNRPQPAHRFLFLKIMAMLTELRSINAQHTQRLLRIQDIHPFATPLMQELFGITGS
Thyrotropin-releasing hormone receptor (Homo sapiens), sequence (P34981 whole entry, looked up): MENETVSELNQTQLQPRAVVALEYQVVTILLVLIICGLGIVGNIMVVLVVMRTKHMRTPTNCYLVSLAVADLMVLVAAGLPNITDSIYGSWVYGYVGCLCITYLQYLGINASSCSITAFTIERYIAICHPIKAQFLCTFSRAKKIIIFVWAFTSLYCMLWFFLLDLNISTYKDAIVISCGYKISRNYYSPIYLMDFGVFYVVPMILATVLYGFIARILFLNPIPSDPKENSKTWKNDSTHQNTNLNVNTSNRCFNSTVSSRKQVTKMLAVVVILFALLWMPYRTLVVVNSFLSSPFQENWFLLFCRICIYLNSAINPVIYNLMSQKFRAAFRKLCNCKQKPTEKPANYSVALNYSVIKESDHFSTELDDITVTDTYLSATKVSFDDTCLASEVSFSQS
Progesterone receptor (Homo sapiens), sequence (P06401 whole entry, looked up): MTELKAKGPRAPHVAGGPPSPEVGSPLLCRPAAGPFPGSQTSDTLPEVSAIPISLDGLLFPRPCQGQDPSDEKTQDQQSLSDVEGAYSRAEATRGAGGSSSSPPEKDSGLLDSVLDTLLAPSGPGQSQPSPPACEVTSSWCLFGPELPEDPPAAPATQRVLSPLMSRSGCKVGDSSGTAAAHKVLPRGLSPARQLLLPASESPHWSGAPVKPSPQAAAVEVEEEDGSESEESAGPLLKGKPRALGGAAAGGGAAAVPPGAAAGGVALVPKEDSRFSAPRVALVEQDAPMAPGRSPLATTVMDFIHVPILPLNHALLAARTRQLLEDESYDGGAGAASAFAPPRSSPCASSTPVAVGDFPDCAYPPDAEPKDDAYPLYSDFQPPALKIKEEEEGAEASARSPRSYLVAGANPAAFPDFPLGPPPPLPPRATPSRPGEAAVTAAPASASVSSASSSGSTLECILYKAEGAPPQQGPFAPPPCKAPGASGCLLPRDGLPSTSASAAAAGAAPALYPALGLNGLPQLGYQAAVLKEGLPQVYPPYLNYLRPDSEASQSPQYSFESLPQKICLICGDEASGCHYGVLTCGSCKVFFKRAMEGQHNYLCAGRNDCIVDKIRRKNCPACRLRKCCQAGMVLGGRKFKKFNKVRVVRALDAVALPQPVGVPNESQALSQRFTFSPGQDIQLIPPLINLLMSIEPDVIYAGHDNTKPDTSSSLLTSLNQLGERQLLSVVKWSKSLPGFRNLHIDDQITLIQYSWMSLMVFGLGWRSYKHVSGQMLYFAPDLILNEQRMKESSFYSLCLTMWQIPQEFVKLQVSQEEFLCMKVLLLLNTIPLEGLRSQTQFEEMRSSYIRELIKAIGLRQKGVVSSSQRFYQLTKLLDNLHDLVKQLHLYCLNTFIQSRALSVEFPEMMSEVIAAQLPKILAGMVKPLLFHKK
Cytochrome P450 2D6 (Homo sapiens), sequence (P10635 whole entry, looked up): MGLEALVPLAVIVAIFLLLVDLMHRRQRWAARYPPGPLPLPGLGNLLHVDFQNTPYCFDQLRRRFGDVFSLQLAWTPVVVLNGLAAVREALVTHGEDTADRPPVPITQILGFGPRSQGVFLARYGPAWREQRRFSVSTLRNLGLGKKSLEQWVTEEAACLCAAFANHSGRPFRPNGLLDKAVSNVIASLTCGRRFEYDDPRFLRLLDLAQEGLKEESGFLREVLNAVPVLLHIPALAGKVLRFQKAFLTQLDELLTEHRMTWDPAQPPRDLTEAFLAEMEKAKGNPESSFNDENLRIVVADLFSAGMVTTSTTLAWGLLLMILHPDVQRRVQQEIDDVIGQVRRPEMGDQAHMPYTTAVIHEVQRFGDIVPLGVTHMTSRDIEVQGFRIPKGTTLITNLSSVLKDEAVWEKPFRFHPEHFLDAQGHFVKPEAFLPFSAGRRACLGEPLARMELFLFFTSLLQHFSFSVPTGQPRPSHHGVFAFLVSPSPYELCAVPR
Cytochrome P450 2C19 (Homo sapiens), sequence (P33261 whole entry, looked up): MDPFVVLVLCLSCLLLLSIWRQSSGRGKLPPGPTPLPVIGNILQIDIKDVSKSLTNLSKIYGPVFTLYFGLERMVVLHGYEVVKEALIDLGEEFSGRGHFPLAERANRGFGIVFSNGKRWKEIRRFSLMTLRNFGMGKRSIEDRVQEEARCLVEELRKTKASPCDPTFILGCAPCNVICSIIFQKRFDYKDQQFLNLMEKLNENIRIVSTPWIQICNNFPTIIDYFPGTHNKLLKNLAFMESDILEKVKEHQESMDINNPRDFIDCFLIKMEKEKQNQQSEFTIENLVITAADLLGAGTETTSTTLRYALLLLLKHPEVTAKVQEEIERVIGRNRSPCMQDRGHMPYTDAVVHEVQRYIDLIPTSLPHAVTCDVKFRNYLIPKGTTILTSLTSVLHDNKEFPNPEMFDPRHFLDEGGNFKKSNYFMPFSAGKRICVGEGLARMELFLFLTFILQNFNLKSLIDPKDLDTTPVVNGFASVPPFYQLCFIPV
Nuclear receptor subfamily 1 group I member 2 (Rattus norvegicus), sequence (Q9R1A7 whole entry, looked up): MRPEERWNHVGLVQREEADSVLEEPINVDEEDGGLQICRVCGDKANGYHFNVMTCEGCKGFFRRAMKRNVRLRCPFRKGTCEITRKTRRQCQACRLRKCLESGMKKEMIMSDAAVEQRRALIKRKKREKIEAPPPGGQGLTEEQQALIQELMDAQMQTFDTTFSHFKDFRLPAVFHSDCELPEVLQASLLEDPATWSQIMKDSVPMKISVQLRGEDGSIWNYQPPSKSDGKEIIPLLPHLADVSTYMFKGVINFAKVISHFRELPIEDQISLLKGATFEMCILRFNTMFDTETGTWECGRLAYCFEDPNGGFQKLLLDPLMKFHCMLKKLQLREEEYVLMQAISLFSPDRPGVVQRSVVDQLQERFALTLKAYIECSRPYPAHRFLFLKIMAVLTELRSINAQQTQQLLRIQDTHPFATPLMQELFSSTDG

Consider `CCOC(=O)/C=C/c1ccccc1`, for which the Potency entry in [1], in test [2], in test [3], in test [4], in test [10] and in test [11] was “inactive” in each case. The Potency result in [12], in [14] and in test [15] was “inactive” throughout. The outcome in test [5], in test [6], in [7], in test [8], in test [9] and in test [13] was inactive. The Potency in test [16] was 71 µM (active).

For `CCCCN`, the Potency entry in test [1], in test [2], in [3], in [4], in test [10] and in test [11] was “inactive” each time. Also, the Potency entry in test [12], in [14] and in test [15] was “inactive” in each case. Moreover, the result in [5], in [6], in test [7], in test [8], in test [9] and in test [13] was inactive.

As for `COc1ccc(Br)c(C)c1`, the Potency result in test [1], in [2], in test [3], in test [4], in test [10] and in test [11] was “inactive” throughout. Further, the Potency entry in test [12], in test [14], in test [15] and in [17] was “inactive” in each case. Further, the result in test [5], in [6], in test [7], in test [8], in test [9] and in [13] was inactive. The Potency in test [16] is 36 µM (active).

Turning to `Nc1ccc2cc(S(=O)(=O)O)cc(O)c2c1`, the Potency entry in test [1], in [2], in [3], in test [4] and in [11] was “inactive” each time. The compound was classed as inactive in test [5], in test [6], in [7], in test [8], in test [9] and in [13]. Further, the Potency is 54.2 µM (active) in test [10]; 60.8 µM (active) in test [14]; 6.08 µM (active) in test [15]; 44.5 µM (active) in [17]; 22.3 µM (active) in test [16].

Regarding `COCCOCCOCCOCCO`, the Potency entry in [1], in [2], in test [3], in test [4], in [10] and in [11] was “inactive” each time. Further, the Potency entry in [12], in [14], in test [15] and in test [16] was “inactive” throughout. Also, the result in test [5], in [6], in test [7], in test [8], in [9] and in test [13] was inactive.

With `CCNC(=O)C1CC(C)CCC1C(C)C` (stereo not drawn), the Potency entry in test [1], in test [2], in test [3], in test [4], in test [10] and in test [11] was “inactive” each time. For the same compound, the Potency result in test [14] and in test [17] was “inactive” in each case. In addition, the outcome in test [5], in test [6], in [7], in test [8], in test [9] and in test [13] was inactive. Further, in test [16], the Potency was 17.8 µM (active).

Consider `CCCCNc1ccc(C(=O)OCCN(C)C)cc1`, for which the Potency result in test [1], in [2], in [3], in [4], in [10] and in test [11] was “inactive” each time. Besides, the Potency result in test [12] and in [14] was “inactive” in each case. Moreover, the outcome in [5], in [6], in test [7], in test [8], in test [9] and in test [13] was inactive. Moreover, in test [18], the max activation is -1.52%.

In the case of `O=S(=O)(O)c1cc(O)c2ccc(Nc3ccccc3)cc2c1`, the Potency entry in test [1], in test [2], in test [3], in test [4], in [10] and in test [11] was “inactive” in each case. The call in test [5], in test [6], in test [7], in test [8], in [9] and in test [13] was inactive. Further, the Potency in test [16] was 71 µM (active).
